Assay [1] in a line: Quantitative High-Throughput drug screen in 47 multiple myeloma cell lines against the NCATS MIPE library collection: KHM11_PLB cell viability assay (AID 1918962). Note: nearly all actives have a fitted effect of over 35% in size. In a few lines:
(§1)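 Luminescent ATP measurement with CellTiter-Glo gives viability, scaled between DMSO-only wells (100%) and media-only wells (0%). Cells, 500 per well, faced library compounds for 48 hours at 37C.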

A short description of assay [2]: Quantitative High-Throughput drug screen in 47 multiple myeloma cell lines against the NCATS MIPE library collection: JIM3_ECACC cell viability assay (AID 1918963; note: nearly all actives have a fitted effect of over 35% in size). In a few lines:
as §1

Assay [3] can be described thus: Quantitative High-Throughput drug screen in 47 multiple myeloma cell lines against the NCATS MIPE library collection: INA6_PLB cell viability assay (AID 1918965; note: nearly all actives have a fitted effect of over 55% in size). In a few lines:
(§2)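 Steps: seed 500 cells per well; pin-transfer MIPE 4.0 library; incubate 48 h at 37C, 5% CO2, humidified; add CellTiter-Glo, 5 min room temperature; read luminescence.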

Assay [4] in a line: Quantitative High-Throughput drug screen in 47 multiple myeloma cell lines against the NCATS MIPE library collection: H1112_PLB cell viability assay (AID 1918967; note: nearly all actives have a fitted effect of over 30% in size). In a few lines:
(§3)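 Relative luminescence from CellTiter-Glo served as the viability signal, referenced to DMSO-treated (100%) and cell-free medium (0%) controls. Treatment lasted 48 hours at 37C with 500 cells per well.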

A short description of assay [5]: Quantitative High-Throughput drug screen in 47 multiple myeloma cell lines against the NCATS MIPE library collection: Karpas25_ECACC cell viability assay (AID 1918968; note: nearly all actives have a fitted effect of over 35% in size). In a few lines:
as §3

Assay [6] can be described thus: Quantitative High-Throughput drug screen in 47 multiple myeloma cell lines against the NCATS MIPE library collection: KMS27_JCRB cell viability assay (AID 1918970). Note: nearly all actives have a fitted effect of over 30% in size. The settings on record: KMS27 myeloma cells, CellTiter-Glo ATP viability, 48 h; viability (% of DMSO): at 45.8 µM (top of the series). In a few lines: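 ATP-based viability (CellTiter-Glo luminescence) is measured in cells treated 48 h with approved and investigational drugs at 37 °C. Controls are DMSO-only wells for full viability and media-only wells for none.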
On the technique in general: In ATP-based viability assays light output follows the ATP content of the culture.

Assay [7] in a line: Quantitative High-Throughput drug screen in 47 multiple myeloma cell lines against the NCATS MIPE library collection: KMS12BM_JCRB cell viability assay (AID 1918971). Note: nearly all actives have a fitted effect of over 35% in size. In a few lines: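 We plated 500 myeloma cells per well, pinned in MIPE 4.0 compounds, and incubated for 48 hours at 37C. ATP was then quantified with CellTiter-Glo, with DMSO and media-only wells defining 100% and 0%.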

Assay [8] can be described thus: Quantitative High-Throughput drug screen in 47 multiple myeloma cell lines against the NCATS MIPE library collection: KMS12PE_JCRB cell viability assay (AID 1918972). Note: nearly all actives have a fitted effect of over 30% in size. In a few lines: as §2
Assay [9] can be described thus: Quantitative High-Throughput drug screen in 47 multiple myeloma cell lines against the NCATS MIPE library collection: JJN3_DSMZ cell viability assay (AID 1918966; note: nearly all actives have a fitted effect of over 50% in size). In a few lines:
as §3

Inconclusive results are not listed. Activity calls are given as the source filed them. Calls come from the whole dose curve; as a rule, active = well fitted curve in the direction sought with a large enough effect; inconclusive = small, poorly fitted or top-dose-only effect, or another doubt; inactive = no such curve, though single readings can be large; an effect the other way counts as inactive or inconclusive.
Potency is the fitted concentration of half-maximal effect.

Consider `O=C(O)C1=CC(O)C(O)[C@H](O)C1` (stereo partly specified), for which the Potency entry in assay [1], in assay [2], in assay [3], in assay [4], in assay [5] and in [6] was “inactive” each time. The Potency result in [7] and in [8] was “inactive” throughout.
As to `Cc1ccc(C(=O)N(CCCN)[C@@H](c2oc3cc(Cl)ccc3c(=O)c2Cc2ccccc2)C(C)C)cc1`, the Potency in assay [1] is 9.35 µM (active); in assay [9], 18.7 µM (active). Besides, the Potency entry in [2] and in [6] was “inactive” throughout.
In the case of `Clc1ccc(C2(c3ccc(-c4cn[nH]c4)cc3)CCNCC2)cc1`, the Potency in [1] is 11.8 µM (active); in assay [2], 26.4 µM (active); in assay [3], 5.9 µM (active); in [9], 20.9 µM (active); in assay [4], 16.6 µM (active); in assay [5] it was 3.72 µM (active). For the same compound, the Potency in assay [7] and in assay [8] was 23.5 µM (active) each time.
For the compound `O=C(Nc1cccc(Cl)c1)Nc1ncc(CCNc2ncnc3ccsc23)s1`, the Potency in assay [1] was 4.18 µM (active); in assay [2], 13.2 µM (active); in [3], 7.43 µM (active); in assay [9] it was 5.26 µM (active); in [4], 0.0833 µM (active); in assay [5], 18.7 µM (active). The Potency in assay [7] was 6.62 µM (active); in assay [8] it was 0.662 µM (active).
With `Cc1cccc(Nc2nc(N[C@@H]3CCCC[C@H]3N)ncc2C(N)=O)c1`, the Potency was 4.18 µM (active) in [1]; 16.6 µM (active) in [2]; 1.48 µM (active) in [3]; 16.6 µM (active) in assay [9]; 10.5 µM (active) in assay [5]; 23.5 µM (active) in assay [6]. For the same compound, the Potency in assay [7] was 14.8 µM (active); in assay [8], 16.6 µM (active).
`O[C@@H](COc1cccc2ncccc12)CN1CCN(C2c3ccccc3[C@@H]3[C@H](c4ccccc42)C3(F)F)CC1` (stereo partly specified): the Potency in assay [1] is 16.6 µM (active); in assay [2] it was 13.2 µM (active); in [9] it was 14.8 µM (active); in assay [7] it was 23.5 µM (active). For the same compound, the Potency entry in [8] is “inactive”.
As to `NC[C@H]1O[C@H](O[C@@H]2[C@@H](O)[C@@H](O[C@H]3O[C@H](CO)[C@@H](O)[C@H](N)[C@@H]3O)[C@H](N)C[C@@H]2N)[C@H](O)[C@@H](O)[C@H]1O`, the Potency entry in assay [1], in assay [2], in [4], in assay [5], in [6] and in assay [7] was “inactive” each time. Besides, in assay [8], the Potency entry was “inactive”.
As for `OCCn1cc(-c2ccc3c(c2)CCC3=NO)c(-c2ccncc2)n1`, the Potency in assay [1] was 4.69 µM (active); in assay [5], 23.5 µM (active). In addition, the Potency entry in assay [2], in assay [9], in assay [7] and in [8] was “inactive” throughout.
`CC=C1C2C=C(C)CC1(N)c1ccc(=O)[nH]c1C2` (stereo unspecified): the Potency result in [1], in assay [2], in assay [9], in assay [4], in [5] and in [6] was “inactive” throughout. Moreover, the Potency entry in assay [8] is “inactive”.
Turning to `Cc1ccc(C(=O)N(CCCN)[C@@H](c2nc3cc(Cl)ccc3c(=O)n2Cc2ccccc2)C(C)C)cc1`, the Potency in [1] was 10.5 µM (active); in assay [9] it was 18.7 µM (active). In assay [2], the Potency result is “inactive”. In addition, in assay [6], the viability (% of DMSO) is 70.3% (active).
Consider `CC(=O)Nc1cccc(-n2c(=O)n(C3CC3)c(=O)c3c(Nc4ccc(I)cc4F)n(C)c(=O)c(C)c32)c1`, for which the Potency in [1] was 0.0059 µM (active); in assay [2], 0.187 µM (active); in assay [3] it was 0.0418 µM (active); in assay [4] it was 0.0469 µM (active); in assay [5], 1.66 µM (active).
For the compound `c1cc(OCCN2CCCCC2)cc(-c2n[nH]c3ccc(-c4ncn[nH]4)cc23)c1`, the Potency in assay [1] is 14.8 µM (active); in assay [2], 18.7 µM (active); in assay [3] it was 6.62 µM (active); in assay [9], 11.8 µM (active); in [5], 14.8 µM (active); in [6] it was 18.7 µM (active). The Potency in [8] was 23.5 µM (active).
With `CC(C)c1c(C(=O)Nc2ccccc2)c(-c2ccccc2)c(-c2ccc(F)cc2)n1CC[C@H](O)C[C@@H](O)CC(=O)O`, the Potency in [1] was 18.7 µM (active); in assay [2], 14.8 µM (active); in [3], 8.33 µM (active); in assay [5], 11.8 µM (active); in assay [6], 4.69 µM (active); in [7], 13.2 µM (active). For the same compound, the Potency in assay [8] was 6.62 µM (active).
Regarding `COc1cc(CNC(=O)CCCCC=CC(C)C)ccc1O`, the Potency result in assay [1], in assay [2], in assay [4], in assay [5], in assay [7] and in assay [8] was “inactive” throughout.
Take `Cc1ccc(NC(=O)c2ccc(CN3CCN(C)CC3)cc2)cc1Nc1nc(-c2cccnc2)cs1`: the Potency in [1] is 7.43 µM (active); in assay [2], 14.8 µM (active); in [3] it was 5.26 µM (active); in assay [9] it was 16.6 µM (active); in assay [5], 5.9 µM (active); in assay [6], 20.9 µM (active). In addition, the Potency in assay [7] is 23.5 µM (active); in assay [8], 18.7 µM (active).
With `Cc1cc(C(C)Nc2ccccc2)c2nc(N3CCOCC3)cc(=O)n2c1` (stereo unspecified), the Potency in assay [1] is 1.48 µM (active); in assay [2], 14.8 µM (active); in assay [3] it was 18.7 µM (active); in assay [5], 4.18 µM (active); in assay [8] it was 16.6 µM (active). Further, the Potency entry in assay [9] was “inactive”.
For `Nc1nc(Cl)nc2c1ncn2[C@@H]1O[C@H](CO)[C@@H](O)[C@H]1F`, the Potency in [1] was 0.0148 µM (active); in assay [2] it was 0.418 µM (active); in [3], 0.0148 µM (active); in assay [9], 0.372 µM (active); in assay [5] it was 0.526 µM (active); in assay [8], 0.833 µM (active).
With `O=C(c1ccc(F)c(F)c1Nc1ccc(I)cc1F)N1CC(O)([C@H]2CCCCN2)C1`, the Potency is 0.0372 µM (active) in assay [1]; 14.8 µM (active) in assay [2]; 10.5 µM (active) in assay [3]; 16.6 µM (active) in assay [4]; 16.6 µM (active) in [5]; 0.264 µM (active) in assay [6]. Besides, the results for the Potency in assay [7] and in assay [8] were 23.5 µM (active) and 16.6 µM (active), respectively.
In the case of `CC(C)CNc1ccnc(NCc2csc(-c3ccccc3)n2)n1`, the Potency in [1] was 9.35 µM (active); in [2], 5.26 µM (active); in [3], 2.64 µM (active); in assay [4], 6.62 µM (active); in assay [5] it was 0.935 µM (active); in assay [6], 13.2 µM (active). The Potency is 16.6 µM (active) in assay [7] and 4.69 µM (active) in assay [8].

The values above are taken from PubChem BioAssay (NCATS).
